Experimental findings from PubChem BioAssay (NCATS) are described below.

SMILES strings stand for the structures. Values without a mark were called inactive. Records with an inconclusive call do not appear. Active and inactive are the calls of the source. Unless noted, calls follow the shape of the dose curve; as a rule, active = well fitted curve in either direction with a large enough effect (not every such curve was filed as active); inconclusive = small, poorly fitted or top-dose-only effect, or another doubt; inactive = flat fitted curve, though single readings scatter. Where only a bound is given, the exact number is not on record here.

The target of test [1] is Lysosomal acid glucosylceramidase (Homo sapiens) (UniProt P04062). Description: Glucocerebrosidase-p2 (AID 348; in the data active = potency below about 10 µM; also: potency is read from the fitted curve at half-maximal effect). The conditions noted are these: purified GBA, blue fluorogenic substrate, 40 min. In short, it runs like this:
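Normal human glucocerebrosidase (0.2 nM) with blue fluorogenic substrate (80 uM final) in citrate/phosphate pH 5.9 with 10mM sodium taurocholate, 0.01% tween-20; 40 min RT, NaOH/glycine stop; fluorescence Ex 365/Em 440; AC50 from a titration from 0.6 nM upwards.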

The nature of test [2]: AP1 Signaling Pathway (AID 357). Also: % is scaled to controls: 0 for no effect and ±100 for the full control effect. The conditions noted are these: ME-180 AP-1-bla reporter, EGF-induced, beta-lactamase ratio, 5 h; at 7.69 µM (top of the series) unless noted. A digest of the protocol: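 Cells are seeded overnight, exposed to compound titrations and an EC50 level of EGF for 5 hours at 37 °C, then loaded with CCF4 dye for 2.5 hours. Beta-lactamase activity under the AP-1 element is read as a blue/green ratio.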

Test [3] addresses Cytochrome P450 1A2 (Homo sapiens) (UniProt P05177). Description: p450-cyp1a2 (AID 410; calls by dose curve; also: potency is read from the fitted curve at half-maximal effect;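 as to activity change, negative = inhibition: -100% = full effect of reference inhibitor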). The conditions noted are these: recombinant CYP1A2, luciferin-ME demethylation, luminescence; series mostly up to 57 µM. In short, it runs like this:
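Luminescent demethylation readout: Luciferin-ME (100uM, equal to Km) turned over by 20nM CYP1A2 for 60 min at room temperature after NADPH regeneration addition, following 10 min compound preincubation. Normalization used 57 uM furafylline as full inhibition.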

A short description of test [4]: Stat Signaling Pathway (AID 446).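 Also: ME-180 cervical cancer cells given 40 pM IL-6 alongside compound; SIE-controlled beta-lactamase reporter measured as 460/530 nm FRET emission ratio; % is scaled to controls: 0 for no effect and ±100 for the full control effect.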 As to conditions: ME-180 SIE beta-lactamase reporter, IL-6 stimulated, 5 h; at 7.69 µM (top of the series) unless noted. In short, it runs like this: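 Emission at 460 and 530 nm (excitation 405 nm) reports SIE-controlled beta-lactamase in ME-180 cells. Cells received compound with 40 pM IL-6 for 5 hrs at 37 C; data scaled between 300 pM IL-6 and 125 nM JAK-inhibitor controls.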

The target in test [5] is Glucocorticoid receptor (Homo sapiens) (UniProt P04150). Description: GR-EFC Redistribution (AID 451; calls by dose curve; also: potency is read from the fitted curve at half-maximal effect). The conditions noted are these: CHO-K1 GR-EFC translocation, beta-gal luminescence, 2 h. A digest of the protocol:
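CHO-K1 cells stably expressing nuclear-localized β-gal enzyme acceptor and GR fused C-terminally to the enzyme donor fragment; ligand-driven nuclear translocation restores β-gal by complementation. Compounds titrated up to 46 uM final, 2 h at 37 °C; luminescence read.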

Test [6] has as its target Mitogen-activated protein kinase 10 (Mus musculus) (UniProt Q61831). Description: JNK3 AlphaScreen Assay (AID 530).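 Also: kinase came from lysate of stimulated human HepG2 cells; % is scaled to controls: 0 for no effect and ±100 for the full control effect.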 As to conditions: JNK3 lysate, c-Jun phosphorylation; series mostly up to 57.1 µM. In short, it runs like this: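 Phosphorylation of biotinylated GST-cJun(1-79) at Ser73 is measured by AlphaScreen proximity luminescence. Enzyme is JNK3 in HepG2 lysates activated with interleukin-1beta and tumor necrosis factor alpha; ATP is 10 uM final.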
(In Alpha technology, singlet oxygen from a donor bead excites a nearby acceptor bead.)

Test [7] has as its target 3',5'-cyclic-AMP phosphodiesterase 4B (Homo sapiens) (UniProt Q07343). Description: qHTS Assay for Inhibitors of PDE-IV (AID 607; active = well fitted activation curve with a large enough effect in the main read-out, with a control signal flat, not every such curve was filed as active; also: % of control where 0% means no effect). As to conditions: HEK293 ACTOne CNG channel cells, membrane potential fluorescence; series mostly up to 22.9 µM. In short, it runs like this:
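The readout is membrane depolarisation from a cAMP-sensing CNG channel, detected with a potential dye at ex 535/em 590. Cells were HEK293-derived (endogenous PDE-IV) at 1000 cells/well, titrated up to 22.9 uM final.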

Test [8] in a line: Primary qHTS for small molecule stabilizers of the endoplasmic reticulum resident proteome: Secreted ER Calcium Modulated Protein (SERCaMP) assay (AID 1508630; active = well fitted curve in the direction sought with a large enough effect; an effect the other way counts as inactive or inconclusive; also: % is scaled to controls: 0 for no effect and ±100 for the full control effect). As to conditions: SH-SY5Y GLuc-SERCaMP (Gaussia luciferase released on ER calcium loss) secretion, thapsigargin, luminescence; series mostly up to 38.4 µM. In short, it runs like this:
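The SH-SY5Y reporter protocol was run at 3 concentrations up to 38.3 uM (primary) or 11 concentrations (follow-up): 16 h compound, 100 nM thapsigargin for 4 h, then extracellular luciferase luminescence.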

Test [9] concerns the target Glucocorticoid receptor (Homo sapiens) (UniProt P04150). Description: GR-GFP Redistribution (AID 450;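 active = compounds whose dose series gives a full or clear partial fitted curve of increased nuclear translocation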; also: potency is read from the fitted curve at half-maximal effect). The conditions noted are these: U2OS GR-GFP nuclear translocation, laser cytometry, 2 h.
For test [10], the target named is Cytochrome P450 2C9 (Homo sapiens) (UniProt P11712). Description: qHTS Assay for Inhibitors and Substrates of Cytochrome P450 2C9 (AID 883; active = well fitted curve in the direction sought with a large enough effect; an effect the other way counts as inactive or inconclusive; also: potency is read from the fitted curve at half-maximal effect; nearly all actives have a fitted effect of over 60% in size). The conditions noted are these: recombinant CYP2C9, luciferin-H luminescence, 60 min; series mostly up to 57.1 µM. In short, it runs like this:
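A luminogenic readout tracked human CYP2C9 (10nM) converting deoxyluciferin (100uM, at KM) in 25mM KPO4 during 60 min at 37C with regenerated NADPH. Values normalized to 57uM sulphaphenazole as complete inhibition.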

Test [11] deals with Cytochrome P450 3A4 (Homo sapiens) (UniProt P08684). Description: qHTS Assay for Activators of Cytochrome P450 3A4 (AID 885; active = well fitted curve in the direction sought with a large enough effect; an effect the other way counts as inactive or inconclusive; also: nearly all actives have a fitted effect of over 65% in size). As to conditions: recombinant CYP3A4, Luciferin-PPXE luminescence, 60 min; series mostly up to 57.1 µM. In short, it runs like this: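 Activators are scored by enhanced luminescence from CYP3A4 conversion of luciferin-PPXE (25uM, equal to KM) to luciferin, after 60 min at RT with an NADPH-regenerating system.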
Sequence of Cytochrome P450 3A4 (Homo sapiens) (P08684 whole entry, looked up): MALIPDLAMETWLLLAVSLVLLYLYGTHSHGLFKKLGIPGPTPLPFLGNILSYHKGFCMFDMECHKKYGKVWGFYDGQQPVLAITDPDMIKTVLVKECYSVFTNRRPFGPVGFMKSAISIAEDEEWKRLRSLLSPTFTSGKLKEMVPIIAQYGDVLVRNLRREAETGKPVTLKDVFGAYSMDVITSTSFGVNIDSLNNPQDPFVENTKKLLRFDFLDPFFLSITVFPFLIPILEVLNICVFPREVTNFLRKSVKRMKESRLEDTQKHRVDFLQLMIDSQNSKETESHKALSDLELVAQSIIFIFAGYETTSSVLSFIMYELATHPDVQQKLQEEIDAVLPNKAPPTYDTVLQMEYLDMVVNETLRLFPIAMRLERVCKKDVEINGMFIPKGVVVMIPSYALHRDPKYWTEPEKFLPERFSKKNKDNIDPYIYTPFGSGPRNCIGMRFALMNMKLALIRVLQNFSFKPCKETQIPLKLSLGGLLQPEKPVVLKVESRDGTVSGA

The target in test [12] is Cytochrome P450 2C19 (Homo sapiens) (UniProt P33261). The test can be described thus: qHTS Assay for Inhibitors and Substrates of Cytochrome P450 2C19 (AID 899; active = well fitted curve in the direction sought with a large enough effect; an effect the other way counts as inactive or inconclusive; also: potency is read from the fitted curve at half-maximal effect; nearly all actives have a fitted effect of over 60% in size). As to conditions: recombinant CYP2C19, luciferin-H EGE luminescence; series mostly up to 57.1 µM. In short, it runs like this:
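NADPH-dependent conversion of Luciferin-H EGE (10uM, at KM) by 5nM enzyme in 50mM KPO4, 60 min at 37C following 10 min compound preincubation. Stopped with luciferin detection buffer; luminescence read after 20 min.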
In general terms: Quantitative high-throughput screening tests each substance at several concentrations.

In test [13] the target is Cytochrome P450 2D6 (Homo sapiens) (UniProt P10635). Description: qHTS Assay for Inhibitors and Substrates of Cytochrome P450 2D6 (AID 891; active = well fitted curve in the direction sought with a large enough effect; an effect the other way counts as inactive or inconclusive; also: potency is read from the fitted curve at half-maximal effect; nearly all actives have a fitted effect of over 60% in size). The conditions noted are these: recombinant CYP2D6, luciferin-ME EGE luminescence; series mostly up to 57.1 µM. In short, it runs like this: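 Luminescent read-out of luciferin formed by 5 nM human CYP2D6 demethylating 30 uM Luciferin-ME EGE (Km level) over 60 min at room temperature after NADPH regeneration addition. Data normalized to full inhibition by 1.43 uM quinidine.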
Sequence of Cytochrome P450 2D6 (Homo sapiens) (P10635 whole entry, looked up): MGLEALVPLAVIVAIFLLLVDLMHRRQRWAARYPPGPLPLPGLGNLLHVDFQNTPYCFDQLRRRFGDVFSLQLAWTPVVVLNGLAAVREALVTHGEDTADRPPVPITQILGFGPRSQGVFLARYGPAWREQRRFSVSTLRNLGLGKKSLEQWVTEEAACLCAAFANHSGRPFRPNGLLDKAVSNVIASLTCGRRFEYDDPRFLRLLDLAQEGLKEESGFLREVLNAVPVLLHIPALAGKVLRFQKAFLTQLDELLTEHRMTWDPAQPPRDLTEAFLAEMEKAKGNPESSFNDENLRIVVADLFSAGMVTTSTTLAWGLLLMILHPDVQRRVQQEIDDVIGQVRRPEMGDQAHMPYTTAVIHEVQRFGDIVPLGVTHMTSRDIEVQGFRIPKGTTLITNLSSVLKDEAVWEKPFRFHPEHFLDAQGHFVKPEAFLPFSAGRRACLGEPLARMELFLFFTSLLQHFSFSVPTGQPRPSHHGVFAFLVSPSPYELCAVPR

Test [14] concerns the target Cytochrome P450 3A4 (Homo sapiens) (UniProt P08684). The test can be described thus: qHTS Assay for Inhibitors and Substrates of Cytochrome P450 3A4 (AID 884; active = well fitted curve in the direction sought with a large enough effect; an effect the other way counts as inactive or inconclusive; also: potency is read from the fitted curve at half-maximal effect; nearly all actives have a fitted effect of over 50% in size). The conditions noted are these: recombinant CYP3A4, Luciferin-PPXE luminescence; series mostly up to 57.1 µM. In short, it runs like this:
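Luminescent readout of luciferin produced by CYP3A4 (20 nM) dealkylation of Luciferin-PPXE, 25 uM (its KM). NADPH-driven reaction ran 60 min at RT after 10 min compound preincubation; data scaled to 57 uM ketoconazole as 100% inhibition.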

Test [15] in a line: qHTS Assay for Identification of Small Molecule Agonists for Hypoxia Response Element Signaling Pathway (AID 914; active = well fitted activation curve with a large enough effect in the signal ratio, with a control signal flat, not every such curve was filed as active; the % refers to the signal ratio; also: % of control where 0% means no effect). The conditions noted are these: ME-180 (cervical carcinoma) HRE-bla reporter, beta-lactamase ratio, CoCl2, 17 h; activation: stronger effect = higher value. In short, it runs like this:
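Positive modulation of EC50 CoCl2-induced hypoxia response element signaling is measured in ME-180 cells with a beta-lactamase reporter. Compounds are titrated, incubation runs 17 hours, and %Activity derives from the blue/green ratio.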

Sequence of Lysosomal acid glucosylceramidase (Homo sapiens) (P04062 whole entry, looked up): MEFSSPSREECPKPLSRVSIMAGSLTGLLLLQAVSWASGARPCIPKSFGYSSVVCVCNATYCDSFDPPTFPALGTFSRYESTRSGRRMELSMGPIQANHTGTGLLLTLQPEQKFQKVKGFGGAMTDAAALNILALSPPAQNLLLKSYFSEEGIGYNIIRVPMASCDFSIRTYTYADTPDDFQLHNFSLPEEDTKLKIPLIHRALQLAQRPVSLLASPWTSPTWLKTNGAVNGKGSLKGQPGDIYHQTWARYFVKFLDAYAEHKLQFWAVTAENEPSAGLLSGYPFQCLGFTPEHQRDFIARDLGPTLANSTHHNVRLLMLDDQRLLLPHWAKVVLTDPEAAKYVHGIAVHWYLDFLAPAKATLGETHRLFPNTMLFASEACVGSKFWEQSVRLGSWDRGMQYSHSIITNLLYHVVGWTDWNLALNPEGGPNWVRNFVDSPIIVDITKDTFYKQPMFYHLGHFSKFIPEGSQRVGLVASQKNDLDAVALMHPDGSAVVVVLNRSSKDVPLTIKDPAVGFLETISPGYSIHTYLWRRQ
Sequence of 3',5'-cyclic-AMP phosphodiesterase 4B (Homo sapiens) (Q07343 whole entry, looked up): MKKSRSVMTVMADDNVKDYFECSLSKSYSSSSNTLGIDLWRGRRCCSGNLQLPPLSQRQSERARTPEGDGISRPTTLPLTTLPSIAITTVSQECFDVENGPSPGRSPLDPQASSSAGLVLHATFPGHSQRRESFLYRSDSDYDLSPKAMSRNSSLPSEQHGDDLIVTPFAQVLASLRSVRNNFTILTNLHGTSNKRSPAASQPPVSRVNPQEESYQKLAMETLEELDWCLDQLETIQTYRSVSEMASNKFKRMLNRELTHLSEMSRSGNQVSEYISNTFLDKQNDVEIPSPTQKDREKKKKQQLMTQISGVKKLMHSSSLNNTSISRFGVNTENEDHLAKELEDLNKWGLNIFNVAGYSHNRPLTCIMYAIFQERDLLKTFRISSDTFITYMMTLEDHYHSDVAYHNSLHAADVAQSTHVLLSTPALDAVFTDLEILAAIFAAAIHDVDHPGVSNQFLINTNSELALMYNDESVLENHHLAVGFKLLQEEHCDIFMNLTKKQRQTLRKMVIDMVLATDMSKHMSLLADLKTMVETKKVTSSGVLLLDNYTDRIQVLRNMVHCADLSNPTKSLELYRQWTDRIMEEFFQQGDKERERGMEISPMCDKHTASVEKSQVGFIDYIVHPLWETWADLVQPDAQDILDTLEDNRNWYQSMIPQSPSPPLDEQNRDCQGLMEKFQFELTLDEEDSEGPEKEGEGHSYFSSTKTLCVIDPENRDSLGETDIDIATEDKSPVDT
Sequence of Glucocorticoid receptor (Homo sapiens) (P04150 whole entry, looked up, the tested form may be a part): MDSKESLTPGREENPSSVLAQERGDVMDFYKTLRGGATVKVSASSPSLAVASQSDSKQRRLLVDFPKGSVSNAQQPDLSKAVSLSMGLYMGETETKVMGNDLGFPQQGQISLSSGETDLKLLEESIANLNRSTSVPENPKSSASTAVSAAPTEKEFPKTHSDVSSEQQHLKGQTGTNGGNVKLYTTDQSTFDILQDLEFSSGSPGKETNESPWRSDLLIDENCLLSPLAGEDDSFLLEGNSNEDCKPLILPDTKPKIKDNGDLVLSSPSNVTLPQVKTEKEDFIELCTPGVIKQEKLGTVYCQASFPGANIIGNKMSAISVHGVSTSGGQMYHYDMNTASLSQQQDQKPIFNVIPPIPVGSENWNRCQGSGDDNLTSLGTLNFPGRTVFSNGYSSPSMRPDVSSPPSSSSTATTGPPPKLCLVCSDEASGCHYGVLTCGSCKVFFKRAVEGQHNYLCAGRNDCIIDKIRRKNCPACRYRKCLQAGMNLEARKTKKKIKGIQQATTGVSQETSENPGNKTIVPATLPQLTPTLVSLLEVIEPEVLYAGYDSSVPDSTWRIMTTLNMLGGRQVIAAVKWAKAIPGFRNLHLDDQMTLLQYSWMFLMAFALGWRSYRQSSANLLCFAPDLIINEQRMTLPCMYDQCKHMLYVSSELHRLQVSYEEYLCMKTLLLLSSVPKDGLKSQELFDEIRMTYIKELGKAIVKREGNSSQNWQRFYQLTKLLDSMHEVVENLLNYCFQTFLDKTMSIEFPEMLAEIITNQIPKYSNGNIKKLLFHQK
Sequence of Cytochrome P450 1A2 (Homo sapiens) (P05177 whole entry, looked up): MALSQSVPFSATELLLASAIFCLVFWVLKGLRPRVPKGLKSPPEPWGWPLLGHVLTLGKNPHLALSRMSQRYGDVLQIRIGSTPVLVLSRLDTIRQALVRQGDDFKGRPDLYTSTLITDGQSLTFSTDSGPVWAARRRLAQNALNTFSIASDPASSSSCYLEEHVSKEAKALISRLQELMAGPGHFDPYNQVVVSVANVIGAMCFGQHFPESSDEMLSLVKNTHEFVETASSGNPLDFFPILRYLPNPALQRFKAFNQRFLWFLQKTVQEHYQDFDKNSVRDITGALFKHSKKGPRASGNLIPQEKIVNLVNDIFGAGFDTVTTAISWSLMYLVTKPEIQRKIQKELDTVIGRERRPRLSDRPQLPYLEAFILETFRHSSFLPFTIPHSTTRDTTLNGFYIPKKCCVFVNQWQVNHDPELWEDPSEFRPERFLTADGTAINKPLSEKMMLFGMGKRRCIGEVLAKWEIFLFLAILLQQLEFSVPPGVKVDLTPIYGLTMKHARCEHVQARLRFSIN
Sequence of Cytochrome P450 2C19 (Homo sapiens) (P33261 whole entry, looked up): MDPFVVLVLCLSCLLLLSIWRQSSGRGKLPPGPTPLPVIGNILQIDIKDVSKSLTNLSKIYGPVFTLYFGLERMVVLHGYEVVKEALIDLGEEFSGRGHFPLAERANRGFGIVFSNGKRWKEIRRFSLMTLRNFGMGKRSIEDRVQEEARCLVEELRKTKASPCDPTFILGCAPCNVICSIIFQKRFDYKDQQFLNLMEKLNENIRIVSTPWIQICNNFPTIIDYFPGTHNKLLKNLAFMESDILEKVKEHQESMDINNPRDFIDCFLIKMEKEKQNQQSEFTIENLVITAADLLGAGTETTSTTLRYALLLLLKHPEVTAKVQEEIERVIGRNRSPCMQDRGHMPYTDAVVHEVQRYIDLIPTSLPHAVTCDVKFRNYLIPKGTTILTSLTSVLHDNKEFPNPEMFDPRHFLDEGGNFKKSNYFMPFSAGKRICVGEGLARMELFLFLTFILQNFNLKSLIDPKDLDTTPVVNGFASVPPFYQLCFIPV
Sequence of Cytochrome P450 2C9 (Homo sapiens) (P11712 whole entry, looked up): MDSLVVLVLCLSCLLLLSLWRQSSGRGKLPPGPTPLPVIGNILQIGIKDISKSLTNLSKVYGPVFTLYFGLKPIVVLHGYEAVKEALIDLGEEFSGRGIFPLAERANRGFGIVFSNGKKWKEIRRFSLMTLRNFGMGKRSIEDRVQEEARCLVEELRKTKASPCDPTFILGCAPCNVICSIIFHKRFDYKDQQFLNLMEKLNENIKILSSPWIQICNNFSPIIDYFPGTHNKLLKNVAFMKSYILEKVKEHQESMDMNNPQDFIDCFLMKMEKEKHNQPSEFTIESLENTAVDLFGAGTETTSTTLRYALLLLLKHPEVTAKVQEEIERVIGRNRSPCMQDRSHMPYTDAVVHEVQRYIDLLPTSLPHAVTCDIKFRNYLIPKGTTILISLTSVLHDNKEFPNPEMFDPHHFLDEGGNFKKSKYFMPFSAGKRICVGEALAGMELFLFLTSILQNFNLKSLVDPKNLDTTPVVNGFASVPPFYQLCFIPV

For the molecule `COC(=O)N1CCC2(CC1)CCN(c1ccncc1)CC2`, the values for the Potency in test [1] and in test [5] were over 11.4 µM and over 46 µM, respectively. Further, the activity change, negative = inhibition in test [2] is 6.46%. For the same molecule, the Potency entry in [3], in test [6] and in test [7] was “inactive” in each case. Further, the activity, negative = inhibition in test [4] is 20.2%. Besides, in [8], the result was inactive.

Regarding `O=c1c(-c2cccc(Cl)c2)nc2cncnc2n1Cc1ccccc1Cl`, the Potency is over 11.4 µM in test [1]; 2 µM (active) in [3]; over 9.22 µM in test [9]; over 46 µM in [5]; 3.98 µM (active) in [10]; 5.01 µM (active) in [12]. In addition, the activity change, negative = inhibition in test [2] was 15.6%. Also, the activity, negative = inhibition in test [4] was -2.1%. In addition, the Potency result in test [6] and in test [11] was “inactive” throughout. The outcome in [8] was inactive.

On to `COc1ccc(C(=O)N2CCC[C@@]3(CCN(Cc4ccccc4)C3)C2)cc1`, for which the Potency was over 11.4 µM in test [1], 12.6 µM (active) in test [3], over 46 µM in test [5] and 7.94 µM (active) in test [13]. Besides, the activity change, negative = inhibition in [2] is 13%. Also, the activity, negative = inhibition in test [4] was -4.24%. The Potency result in test [6], in test [7] and in test [11] was “inactive” each time. Moreover, in test [8], the result was inactive.

Turning to `O=S(=O)(c1ccccc1)N1CCC2(CCCN(Cc3ccncc3)C2)CC1`, the Potency was over 11.4 µM in test [1]; 12.6 µM (active) in [3]; over 46 µM in [5]; 3.98 µM (active) in test [14]; 0.316 µM (active) in [12]. Moreover, the activity change, negative = inhibition in test [2] was -20.2%. Moreover, in test [4], the activity, negative = inhibition is -3.44%. The Potency entry in test [6], in test [7] and in [11] was “inactive” in each case. Also, in test [8], the result was inactive.

As for `O=C(c1ccco1)N1CCC2(CCCN(Cc3ccccc3)C2)CC1`, the Potency in test [1] is over 11.4 µM. The activity change, negative = inhibition in [2] is -8.21%. The Potency entry in test [3], in [6], in test [7] and in test [11] was “inactive” in each case. Further, the activity, negative = inhibition in [4] is 10.9%. For the same molecule, the activation in test [15] was 3.78%. Further, in test [8], the result was inactive.

For the molecule `O=C(c1csnn1)N1CCC2(CC1)CCN(c1ccccn1)CC2`, the Potency in test [1] was over 11.4 µM; in test [3], 25.1 µM (active); in [5], over 46 µM. For the same molecule, the activity change, negative = inhibition in [2] was 15.4%. Further, the activity, negative = inhibition in [4] was 4.86%. Besides, the Potency entry in test [6] and in [7] was “inactive” throughout. Moreover, in test [8], the outcome was inactive.

As for `N#Cc1ccc(CN2CCC3(CC2)CCN(C(=O)c2csnn2)CC3)cc1`, the Potency is over 11.4 µM in test [1] and over 46 µM in [5]. Besides, the activity change, negative = inhibition in test [2] is 3.47%. For the same molecule, the Potency entry in test [3], in [6] and in test [7] was “inactive” throughout. In addition, in test [4], the activity, negative = inhibition is -1.95%. Besides, the result in test [8] was inactive.

For the molecule `CN(C)c1ccc(-c2nc(NC3CCNCC3)c3ccccc3n2)cc1`, the Potency in test [1] was 7.09 µM (active); in test [3], 15.8 µM (active); in test [9], over 46 µM; in test [5], over 46 µM. For the same molecule, the activity change, negative = inhibition in test [2] is 4.91%. The Potency result in [6], in [7] and in test [11] was “inactive” in each case. In test [8], the outcome was inactive.
